Bioassay records as filed in PubChem.
LEDGF integ inh: blocks HIV-1 LEDGF/p75-dependent DNA integration | TR-FRET IN-LEDGF/p75 DNA integration, Eu/Cy5 | inhibition, % at 3.7 µM | hit rate 0.64% among 370,000;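 active = inhibition above the screen-wide mean plus 3 SD, cut at about 13% in these data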;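 note: signal is the Cy5 over europium emission ratio at 671 and 618 nm; 0% = plate median of compound wells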
MBD2 DNA inh: MBD2-methylated oligo binding inhibition; hit rate 0.31% among 370,000; Q9UBB5; inhibition, % at 4.4 µM; TR-FRET, MBD2 binding to methylated oligonucleotide; in the data active = inhibition above about 13%
Rin1-Abl PPI inh: blocks binding of human Rin1 to Abl | P00519+Q13671 | TR-FRET Rin1/Abl binding, biochemical | inhibition, % at 7.35 µM | hit rate 0.4% among 360,000; in the data active = inhibition above about 5%, passing the limit was not always enough
proKLK7 act: activates the human kallikrein-7 zymogen; P49862; purified proKLK7, EDANS-DABCYL substrate fluorescence; 100% is mature enzyme control, 0% vehicle; activation, % at 7 µM; hit rate 0.9% among 370,000;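 active = activation above the mean of all tested compounds plus 3 SD, computed per campaign excluding outliers beyond control limits, cut at about 13% in these data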
Neddylation inh: blocks human cullin neddylation; calls only at 25 µM; hit rate 0.58% among 360,000; P61081+Q13564; AID 651699; TR-FRET cullin neddylation, biochemical; in the data active = inhibition above about 36%
Target sequence (P61081 whole entry, looked up): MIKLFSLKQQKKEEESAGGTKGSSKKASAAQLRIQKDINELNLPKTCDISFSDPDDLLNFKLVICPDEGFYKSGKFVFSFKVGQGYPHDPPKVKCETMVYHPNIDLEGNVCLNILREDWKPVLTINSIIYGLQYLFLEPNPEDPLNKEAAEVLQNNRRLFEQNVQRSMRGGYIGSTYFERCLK
Target sequence (Q13564 whole entry, looked up): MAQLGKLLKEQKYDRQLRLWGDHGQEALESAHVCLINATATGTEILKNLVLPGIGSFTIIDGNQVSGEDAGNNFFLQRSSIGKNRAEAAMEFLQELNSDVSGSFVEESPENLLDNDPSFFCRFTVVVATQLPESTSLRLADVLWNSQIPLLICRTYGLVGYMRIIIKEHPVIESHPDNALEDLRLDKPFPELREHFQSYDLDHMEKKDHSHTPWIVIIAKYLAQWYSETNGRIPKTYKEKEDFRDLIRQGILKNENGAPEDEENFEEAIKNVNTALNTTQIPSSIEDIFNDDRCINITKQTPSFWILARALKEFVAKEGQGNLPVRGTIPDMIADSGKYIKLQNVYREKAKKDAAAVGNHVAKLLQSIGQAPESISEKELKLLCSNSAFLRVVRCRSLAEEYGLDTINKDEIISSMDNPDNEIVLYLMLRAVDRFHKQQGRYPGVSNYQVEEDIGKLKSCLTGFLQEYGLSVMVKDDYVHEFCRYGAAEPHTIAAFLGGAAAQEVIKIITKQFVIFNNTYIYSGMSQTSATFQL
UHRF1 binding: UHRF1 methyl-DNA binding inhibition | AID 687016 | hit rate 0.75% among 370,000 | UHRF1 binding to methylated oligo, TR-FRET | Q96T88 | inhibition, % at 4.4 µM; in the data active = inhibition above about 21%;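 note: UHRF1 SRA domain binding a hemimethylated CpG hairpin DNA probe; 0% = median of test compound wells and 100% = reference inhibitor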
IN multimer up: HIV-1 integrase multimerization activation, counter-screen. shares compounds with LEDGF integ inh. activation, % at 7.7 µM. TR-FRET HIV-1 integrase multimerization, biochemical. hit rate 17% among 2,000; in the data active = activation above about 8.9%
TR-FRET interf: counter-screen for LEDGF/p75 integration inhibitors: TR-FRET optical interference | shares compounds with LEDGF integ inh | TR-FRET optical interference counterscreen, HIV-1 IN multimerization | inhibition, % at 7.7 µM | 2,000 tested, under 10 active;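 active = inhibition above the mean over all tested compounds plus 3 SD, which no compound reached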;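 note: 0% = integrase with antibodies and DMSO and 100% = antibodies without integrase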
LEDGF integ conf: LEDGF/p75-dependent HIV-1 integration inhibition, confirmation. inhibition, % at 3.7 µM. AID 1053136. TR-FRET LEDGF/p75-dependent HIV-1 integration, biochemical. shares compounds with LEDGF integ inh. hit rate 36% among 2,000; in the data active = inhibition above about 14%
Starred values were filed as active, the others as inactive; i = inactive; nt = not tested or not shown. The list is not random: actives were taken first. Their share in the collection is about 3.1%.

SMILES	LEDGF integ inh	MBD2 DNA inh	Rin1-Abl PPI inh	proKLK7 act	Neddylation inh	UHRF1 binding	IN multimer up	TR-FRET interf	LEDGF integ conf
COc1ccccc1Nc1cc2cc(Br)ccc2c(=O)[nH]1	21*	-4	1	1	i	18	6	-23	73*
CCOc1ccc2c(c1)C(C)=CC(C)(C)N2C(=O)Nc1ccccc1F	22*	-14	5	-21	nt	-2	4	-21	1
CCOC(=O)c1c(C)n(C)c2ccc(OC)c(NC(=O)CN3CCCCC3)c12	0	0	2	1	i	2	nt	nt	nt
CC(C)N1CCc2c(sc(NC(=O)c3ccc(S(=O)(=O)N4CCOCC4)cc3)c2C(N)=O)C1	1	-6	-7	8	i	-8	nt	nt	nt
COc1ccc(OC)c(S(=O)(=O)N2CCCC(C(=O)N3CCN(Cc4ccccc4)CC3)C2)c1 (configuration not stated)	-4	10	nt	0	nt	4	nt	nt	nt
CCOC(=O)c1nnn(-c2nc(OC)nc(N3CCCC3)n2)c1-c1ccccc1	-2	1	-1	0	i	3	nt	nt	nt
Nc1c(O)cccc1C(=O)O	38*	8	-2	-17	nt	20	8	-38	21*
Cc1nnc(N/N=C/c2ccco2)n1N	43*	-9	0	0	i	4	5	-24	-3
CC(C(=O)N(C)C1CCS(=O)(=O)C1)N1C(=O)/C(=C/c2cccs2)SC1=S (configuration not stated)	0	-2	-2	0	i	6	nt	nt	nt
O=C(CCN1C(=O)c2ccccc2C1=O)N1CCC(c2ccccc2)C1 (configuration not stated)	2	1	-1	1	i	-1	nt	nt	nt
CC(=O)Nc1ccc(-c2ccnc3c2CC(C(=O)Nc2cccc(N(C)C)c2)O3)cc1 (configuration not stated)	24*	-3	-1	0	i	-2	2	-8	-6
O=C(CN1CCN(S(=O)(=O)/C=C/c2ccccc2)CC1)NCC(F)(F)F	3	3	-1	1	i	5	nt	nt	nt
O=C1CCCN1CCCNS(=O)(=O)c1ccc(F)c(F)c1	4	-4	1	-1	i	-1	nt	nt	nt
Cc1ccc2c(c1)C1CS(=O)(=O)N(CC(C)C)CN1C2 (configuration not stated)	1	-6	nt	0	nt	-2	nt	nt	nt
O=C(Nc1ccc2c(c1)oc1ccc(S(=O)(=O)N3CCCC3)cc12)C1CC1	24*	2	4	-2	i	-6	1	-3	-4
Cc1ccc(S(=O)(=O)NCC(c2ccc3c(c2)OCO3)N2CCN(c3ccccc3)CC2)cc1 (configuration not stated)	-2	3	3	0	i	3	nt	nt	nt
O=C(O)c1ccc(NC2OC[C@@H](O)[C@H](O)[C@H]2O)cc1 (some centres not stated)	18*	4	-1	0	i	52*	0	-1	-2
COc1ccc(/C=N/n2c(N)nc3ccccc32)cc1OC	24*	7	-4	0	i	9	0	1	-7
Oc1cccc(/C=N/NC(=S)Nc2cccnc2)c1O	33*	5	0	-7	i	-8	21*	-106	30*
CC(C)N=c1scc(-c2ccco2)n1/N=C/c1ccc(O)c(O)c1	-4	-2	2	-6	i	1	nt	nt	nt
O=C(CSc1nccc(=O)[nH]1)N1N=C2/C(=C/c3ccco3)CCCC2C1c1ccco1 (configuration not stated)	37*	10	3	0	i	14	2	-9	19*
O=C1CC(c2ccc(O)c(O)c2)Oc2cc(O)cc(O)c21 (configuration not stated)	13*	0	1	0	i	1	3	-13	23*
CNC(=O)c1ccc(CN(C)CC(=O)Nc2ccccc2C(=O)NC2CC2)cc1	75*	-1	2	0	i	2	-1	4	-2
Cc1ccc(-c2nn(-c3ccccc3)cc2C2CC(c3cccs3)=NN2C(=O)CCCC(=O)O)cc1 (configuration not stated)	-1	0	-4	-1	nt	3	nt	nt	nt
CCc1nnc(N/N=C/c2cc(Br)c(O)cc2O)n1N	50*	-5	5	-1	i	5	11*	-53	-3
SMILES	LEDGF integ inh	MBD2 DNA inh	Rin1-Abl PPI inh	proKLK7 act	Neddylation inh	UHRF1 binding	IN multimer up	TR-FRET interf	LEDGF integ conf
CC(C)Cc1nc(SCC(=O)Nc2nnc(CC(C)C)s2)n[nH]1	14*	2	0	1	i	3	-1	5	3
O=C(CCNC(=O)c1ccc(Cl)cc1)Nc1ccccc1N1CCCCC1	-1	-3	2	-1	i	0	nt	nt	nt
O=S1(=O)C=C(Sc2ccc(Cl)cc2)c2ccccc2C1Cc1ccc(F)cc1 (configuration not stated)	1	2	nt	-1	nt	-4	nt	nt	nt
CC(CCN1CCC(C(O)(c2ccccc2)c2ccccc2)CC1)Oc1ccc(C#N)cc1F (configuration not stated)	8	-6	nt	0	nt	3	nt	nt	nt
Oc1ccc(Cl)cc1C=Nc1ccccc1Br	3	-8	-1	0	i	1	nt	nt	nt
Cc1cc(C)c(OCC(=O)OCC(=O)NCc2cccs2)c(C)c1	-3	2	-1	0	i	-4	nt	nt	nt
CCCn1c(NC(=O)c2ccccc2)nc2ccccc21	19*	2	0	0	i	-1	-3	13	24*
CC1=C(C(=O)Nc2ccccc2)C(c2ccc(C)o2)n2c(s/c(=C\c3ccco3)c2=O)=N1 (configuration not stated)	29*	11	-3	0	i	16	3	-14	6
CN(C)c1ccc(N/C=C/C(=O)c2ccco2)cc1	38*	-4	4	0	i	6	11*	-41	7
COC(=O)[C@]12C[C@H](CC(=O)NCC34CC5CC(CC(C5)C3)C4)C(=O)N(Cc3ccc(Cl)cc3Cl)C1=C[C@H](C(C)(C)C)O[C@@H]2C	-3	-2	nt	0	nt	-1	nt	nt	nt
CCn1c(SCC(=O)Nc2cc(C)on2)nnc1-c1ccc(S(=O)(=O)N2CCN(C)CC2)cc1	18*	-2	-1	0	i	0	0	2	-1
CN(C)c1cccc2c(S(=O)(=O)Nc3ccccn3)cccc12	19*	0	-3	-131	nt	-1	0	-2	-2
Cc1ccc(S(=O)(=O)NCC(=O)OCC(=O)Nc2ccc(C)c(S(=O)(=O)N3CCOCC3)c2)cc1	6	-4	5	0	i	2	nt	nt	nt
O=C(NCc1ccco1)c1ccc(S(=O)(=O)N2CCOCC2)cc1	14*	0	0	0	i	12	2	-8	20*
CC(OC(=O)c1ccc2ccccc2n1)C(=O)Nc1ccc(N2CCOCC2)cc1 (configuration not stated)	15*	4	-4	1	i	-1	1	-5	-7
O=C1NC(c2ccc(Cl)cc2)Nc2ccccc21 (configuration not stated)	0	3	0	3	i	0	nt	nt	nt
